Measured values published in PubChem BioAssay AID488975 (Johns Hopkins Ion Channel Center, 2010).
Among all 310,000 compounds or so, about 2,600 (0.84%) were called active.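 The calls were made as follows: active = B-score over 3 SD under the library average, and starting fluorescence ratio not unusually high; inactive = the rest.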 For the sample, actives were picked, then their nearest neighbours and some compounds at random.

Biological target: High affinity choline transporter 1 (Homo sapiens) (UniProt Q9GZV3)
Sequence (Q9GZV3 whole entry, looked up): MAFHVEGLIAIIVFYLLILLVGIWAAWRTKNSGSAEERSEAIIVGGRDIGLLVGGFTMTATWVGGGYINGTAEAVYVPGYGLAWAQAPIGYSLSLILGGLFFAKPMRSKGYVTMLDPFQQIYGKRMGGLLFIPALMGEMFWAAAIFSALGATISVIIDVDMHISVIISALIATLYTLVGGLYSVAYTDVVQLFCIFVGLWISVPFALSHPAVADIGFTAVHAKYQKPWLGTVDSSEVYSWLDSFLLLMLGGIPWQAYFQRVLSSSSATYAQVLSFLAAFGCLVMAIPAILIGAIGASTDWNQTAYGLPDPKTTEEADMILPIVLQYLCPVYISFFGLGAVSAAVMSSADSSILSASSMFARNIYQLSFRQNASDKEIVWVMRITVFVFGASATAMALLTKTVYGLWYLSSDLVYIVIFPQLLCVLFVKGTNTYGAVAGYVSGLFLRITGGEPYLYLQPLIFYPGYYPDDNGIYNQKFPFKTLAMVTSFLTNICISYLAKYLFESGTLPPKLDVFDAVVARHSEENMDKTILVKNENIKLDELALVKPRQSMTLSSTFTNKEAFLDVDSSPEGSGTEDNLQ
Assay: inhibits the human high affinity choline transporter (AID 488975);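 as to B-score: choline stimulus applied at its EC90 after an EC20 pre-addition; B-score computed on integrated fluorescence ratio after choline addition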
Settings: CHT-expressing cells, membrane potential dye, choline response, at 10 µM; hits give low values

| SMILES | B-score |
| --- | --- |
| COc1ccc(OC)c(NC(=O)c2cccc(S(=O)(=O)N3CCN(C(C)=O)CC3)c2)c1 | inactive |
| O=C(Nc1ccc2ccccc2c1)/C(=C/c1cccc(Br)c1)NC(=O)c1ccco1 | inactive |
| COc1ccc(C(=O)NNC(=S)NC(=O)c2ccccc2[N+](=O)[O-])cc1 | inactive |
| COc1ccc(-n2nnnc2SCC(=O)c2ccc(OC)c(OC)c2)cc1 | inactive |
| COc1ccc(C(=O)NCC(c2ccco2)N2CCc3ccccc32)cc1OC (configuration not stated) | inactive |
| CC(=O)N1CCc2c(sc(NC(=O)CCS(=O)(=O)c3ccc(C)cc3)c2C(N)=O)C1 | inactive |
| Cc1ccccc1Nc1c([N+](=O)[O-])ccc2nonc12 | inactive |
| Cc1cccc(NC(=O)c2nc(S(=O)(=O)Cc3ccccc3)ncc2Cl)c1 | inactive |
| Cc1ccc(-c2cc(C(=O)NC3CCN(Cc4ccccc4)CC3)c3ccccc3n2)cc1 | inactive |
| Cc1cccc(Nc2nc(NCCO)nc(N3CCCC3)n2)c1 | inactive |
| CCn1c(SCC(=O)Nc2ccc(OC)c(OC)c2)nnc1-c1c[nH]c2ccccc12 | inactive |
| CCS(=O)(=O)C1=NSC2=NC(=O)/C(=C\c3ccc(OS(=O)(=O)c4ccccc4)cc3)C(=N)N21 | -7.46 (active) |
| Cc1ccc(-c2nn(-c3ccccc3)cc2C(=O)NCCCN2CCCC2=O)cc1 | inactive |
| O=C(NCC1(N2CCCCC2)CCCCC1)c1ccc(NS(=O)(=O)c2ccc(F)cc2)cc1 | inactive |
| Cc1ccc2c(C)c(C(=O)N3CCN(c4ccncc4)CC3)oc2c1C | inactive |
| OC(CNCc1ccc2c(c1)OCO2)COc1ccccc1 (configuration not stated) | inactive |
| COc1ccc(C(CNC(=O)c2cccc(NS(=O)(=O)c3ccc(C)c(F)c3)c2)N2CCCC2)cc1 (configuration not stated) | -5.37 (active) |
| CC1CCN(c2ccc(C(=O)Nc3nnc(C4CC4)s3)cc2[N+](=O)[O-])CC1 | inactive |
| C=CCn1cnc2scc(-c3ccccc3)c2c1=O | inactive |
| O=C(Nc1ccccc1C(=O)NCCCn1ccnc1)c1ccc(Cl)cc1Cl | -5.25 (active) |
| COc1ccc(NC(=O)c2sc(N)nc2-c2ccccc2)cc1 | -8.57 (active) |
| COc1ccc(N2C(=O)C(CC(=O)Nc3ccc(F)cc3)N(CCc3cccs3)C2=O)cc1 (configuration not stated) | inactive |
| Cc1cc(/C=C2/C(=N)N3C(=NC2=O)SN=C3S(C)(=O)=O)c(C)n1-c1ccccc1 | inactive |

| SMILES | B-score |
| --- | --- |
| COC(=O)C1=C(C)N(C)C(C)=C(C(=O)OC)C1c1cccc(Br)c1 | inactive |
| COc1ccccc1NC(=O)C(C)OC(=O)c1ccc(-n2cnnn2)cc1 (configuration not stated) | inactive |
| CCN1CCN(c2ccc(S(=O)(=O)N3CCCCC3)cc2NC(=O)c2cccc(NC(C)=O)c2)CC1 | inactive |
| CC(C)OC(=O)Cn1nc(C(F)(F)F)c2c1CCCC2 | inactive |
| O=C(NCc1ccco1)C(=O)c1cn(CC(=O)N2CCCCCC2)c2ccccc12 | inactive |
| Cc1sc2c(c1C)c(=O)n(-c1ccccc1)c(=O)n2CC(=O)NCC1CCCO1 (configuration not stated) | inactive |
| Cc1c(NC(=S)Nc2ccccc2)c(=O)n(-c2ccccc2)n1C | inactive |
| CCC(C)c1ccc(O)c(/C=N/O)c1 (configuration not stated) | inactive |
| O=C(OCC(=O)c1c[nH]c2ccccc12)c1cccc(O)c1 | -7.81 (active) |
| Cc1ccc(NC(=O)COc2coc(CN3CCc4ccccc4C3)cc2=O)cc1Cl | inactive |
| CC1(C)S[C@@H]2[C@H](NC(=O)COc3ccccc3)C(=O)N2C1C(=O)OCc1ccccc1 (some centres not stated) | inactive |
| O=C(Nc1nonc1-c1ccc(Cl)cc1)c1ccco1 | -5.55 (active) |
| COc1ccc(C(=O)c2c(C)oc3cc([N+](=O)[O-])c(O)c([N+](=O)[O-])c23)cc1 | inactive |
| CC(C)(C)S(=O)(=O)c1ccccc1-c1noc(-c2ccccc2)c1C(N)=O | inactive |
| CC1CCCC(NC(=O)c2cccc(N3CCCC3=O)c2)C1C (configuration not stated) | -5.25 (active) |
| CN1CCCN(S(=O)(=O)c2ccc3c(c2)OCCO3)CC1 | inactive |
| COc1ccc(N2C(=O)C(Cc3ccccc3)NC2=S)cc1 (configuration not stated) | inactive |
| CCOC(=O)C1(CCOc2ccccc2)CCN(Cc2cc(OC)cc(OC)c2)CC1 | inactive |
| C=CCn1c(SCc2ccc(C(=O)NCCO)cc2)nc2ccccc2c1=O | -5.96 (active) |
| OCCCNc1nccc(-c2cc(Nc3cccc(Cl)c3)ncn2)n1 | inactive |
| CN(CC(=O)Nc1cccc(F)c1)C(=O)C1=COCCO1 | inactive |
| Cc1ccc(C(=O)Nc2ccc3c(c2)OCO3)cc1S(=O)(=O)N1CCCCC1 | inactive |
| COc1ccc(Cl)cc1CSc1ncn[nH]1 | inactive |

| SMILES | B-score |
| --- | --- |
| O=C(NCCCN1CCCC1=O)c1ccc(S(=O)(=O)Nc2ccccc2)cc1 | inactive |
| CCN(CC)c1ccc(/C=N/NC(=O)c2cnccn2)c(O)c1 | -5.95 (active) |
| COc1cc(C(=O)NCC(=O)NCCSc2ccc(Br)cc2)cc(OC)c1OC | inactive |
| O=C(NC1CCCCC1)c1ccc2c(=O)n(CC3CCCO3)c(=O)[nH]c2c1 (configuration not stated) | inactive |
| CCC(=O)Nc1nnc(S(=O)(=O)N2CCCc3ccccc32)s1 | inactive |
| COc1cccc(N2CC(NC(=O)c3ccc4ccccc4c3)CC2=O)c1 (configuration not stated) | inactive |
| COc1ccc(N(CC(=O)N2CCCCCC2)S(=O)(=O)c2ccccc2)cc1 | inactive |
| CCc1ccccc1N1CN(Cc2ccco2)CNC1=S | -5.54 (active) |
| CC(OC(=O)c1ccc(S(=O)(=O)N2CCOCC2)cc1)c1ccccc1 (configuration not stated) | inactive |
| CC(=O)c1c(C)[nH]c(C(=O)COC(=O)CCOc2ccc(C)cc2)c1C | inactive |
| O=C(O)c1ccc(S(=O)(=O)N2CCC(Cc3ccccc3)CC2)cc1 | inactive |
| CCCCCCSc1ccc([C@@H]2[C@@H]3C(=O)N(CC)C(=O)[C@@H]3[C@]3(C(=O)OC)CCCCN23)cc1OC | inactive |
| O=C1[C@H]2[C@@H](c3ccc(Cl)cc3)N3C(=O)N(c4cccc(F)c4)C(=O)[C@@]3(Cc3ccccc3)[C@H]2C(=O)N1C1CCCCC1 | inactive |
| CCc1cc2c(N3CCN(c4nnc(CC)s4)CC3)ncnc2s1 | -7.24 (active) |
| Cc1ccc(-c2cc(=O)[nH]c(NCc3ccccc3)n2)cc1 | inactive |
| COc1ccc(/C=C2\SC(=S)N(CCCC(=O)NC3CCCC3)C2=O)cc1OC | inactive |
| CC(=O)CC(CC(=O)NC1CCCCC1)c1ccccc1 (configuration not stated) | inactive |
| CC12CCC(=O)N1C(C(=O)Nc1ccc(F)c(F)c1F)CS2 (configuration not stated) | inactive |
| COc1ccc(C(CNC(=O)c2cccc(S(=O)(=O)Nc3ccccc3Cl)c2)N2CCOCC2)cc1 (configuration not stated) | inactive |
| CC(C)CCn1c(CN(C)Cc2ccccc2)nc2c1c(=O)n(C)c(=O)n2C | -5.25 (active) |
| CCOC(=O)NC(=O)/C(C#N)=C\c1ccccc1 | inactive |
